Experimental data: PubChem BioAssay (NCATS)
Records with an inconclusive call do not appear. Calls of active or inactive are those of the source. The call rests on the fitted dose curve; in most records, active means well fitted curve in the direction sought with a large enough effect; inconclusive means small, poorly fitted or top-dose-only effect, or another doubt; inactive means no such curve, though single readings can be large; an effect the other way counts as inactive or inconclusive.

Experiments:
[1] = target: Protein phosphatase 1D (Homo sapiens) (UniProt O15297); test: RapidFire Mass Spectrometry qHTS Assay for Modulators of WT P53-Induced Phosphatase 1 (WIP1) (AID 1347424);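 further: amount of dephosphorylated VEPPL-S-QETFS peptide product formed by WIP1; series mostly up to about 63 µM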
Method in brief: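 RapidFire mass spectrometry measured dephosphorylated peptide after 5 min room-temperature reaction of 2 uM VEPPL-pS-QETFS with 10 nM WIP1 (50 mM Tris-HCl pH 7.5, 30 mM MgCl2, 0.1 mM EGTA, BSA), following 1 hr compound preincubation; 1 uM isotope-labelled product standard.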

[2] = target: Protein phosphatase 1D (Homo sapiens) (UniProt O15297); test: Rhodamine-PBP qHTS Assay for Modulators of WT P53-Induced Phosphatase 1 (WIP1) (AID 1347425)
Method in brief: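 WIP1 (5 nM final) was preincubated with compound for 1 hour at room temperature. It then dephosphorylated 10 uM VEPPL-pS-QETFS peptide in Tris-HCl pH 7.5 with 30 mM MgCl2. Released Pi was detected by 10 uM Rh-PBP fluorescence (ex 525/em 598 nm) read at 1-min intervals for 11 min, as delta f1 - f0.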

[3] = Primary qHTS for inhibitors of La Crosse Virus (LACV) - induced cell death in SH-SY5Y cells (AID 1508616);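 further: top concentration of the series differs between compounds; higher means more rescue of cells from virus-induced death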
Method in brief: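 Rescue of virus-induced death was read as ATPLite luminescence after 6 days at 37C, scaled between DMSO wells with LACV and without virus. Cells were SH-SY5Y, 6000/well, infected at 0.01 MOI after compound addition.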

[4] = target: Calcium and integrin-binding protein 1 (Homo sapiens) (UniProt Q99828); test: Primary qHTS for Identification of Calcium Integrin Binding Protein 1 (CIB1) Competitor (AID 1508620);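 further: GST tagged CIB1 binding a fluorescein labelled alphaIIb integrin peptide tracer; top concentration of the series differs between compounds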
Method in brief: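 CIB1-GST (1 uM final) and compound incubated 15 min at room temperature before adding FITC-alphaIIb peptide tracer (100 nM final). Competition for binding read by fluorescence polarization (ex 480, em 540) after another 15 min at room temperature.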

Measured: Potency

Chain of Protein phosphatase 1D (Homo sapiens) (O15297 whole entry, looked up): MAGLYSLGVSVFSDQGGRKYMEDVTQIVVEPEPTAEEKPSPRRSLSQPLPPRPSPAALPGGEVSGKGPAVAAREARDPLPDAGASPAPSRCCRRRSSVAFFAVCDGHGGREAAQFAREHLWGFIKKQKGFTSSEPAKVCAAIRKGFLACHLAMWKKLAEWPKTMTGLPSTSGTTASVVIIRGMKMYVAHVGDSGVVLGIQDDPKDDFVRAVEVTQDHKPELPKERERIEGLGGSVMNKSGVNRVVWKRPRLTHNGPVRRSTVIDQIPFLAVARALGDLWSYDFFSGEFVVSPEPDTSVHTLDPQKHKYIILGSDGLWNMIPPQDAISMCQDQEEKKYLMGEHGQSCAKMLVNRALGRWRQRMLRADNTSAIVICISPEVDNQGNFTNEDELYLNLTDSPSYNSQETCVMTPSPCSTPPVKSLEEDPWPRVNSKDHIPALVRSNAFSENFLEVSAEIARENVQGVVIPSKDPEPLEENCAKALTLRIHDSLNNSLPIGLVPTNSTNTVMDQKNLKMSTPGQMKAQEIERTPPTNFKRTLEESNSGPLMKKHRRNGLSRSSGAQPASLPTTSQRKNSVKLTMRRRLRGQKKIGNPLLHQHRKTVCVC
Chain of Calcium and integrin-binding protein 1 (Homo sapiens) (Q99828 whole entry, looked up): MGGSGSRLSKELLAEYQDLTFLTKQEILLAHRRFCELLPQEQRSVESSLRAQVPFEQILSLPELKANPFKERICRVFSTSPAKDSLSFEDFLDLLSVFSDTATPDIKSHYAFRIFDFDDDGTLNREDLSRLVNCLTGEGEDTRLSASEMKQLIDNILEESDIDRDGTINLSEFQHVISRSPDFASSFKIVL

Cc1cc(C)cc(OCC2CNC(=O)O2)c1 (stereo not given)
inactive: all assays above

O=[N+]([O-])c1cccc(S(=O)(=O)NCCNS(=O)(=O)c2cccc([N+](=O)[O-])c2)c1
inactive: all assays above

CCOC(=O)Nc1ccc2c(c1)N(C(=O)CCN1CCOCC1)c1ccccc1S2
inactive: all assays above

Nc1ccc(S(=O)(=O)NCc2ccccc2)cc1
inactive: all assays above

CCOC(=O)c1c(N)sc2c1CCN(Cc1ccccc1)C2
inactive: all assays above
